Measured values reported in the supplement of paper PMC8728848.
The entries come from a sample that favours the strongest signals as a whole.

Key:
Assay in all cases: glycan array binding signal (z-score within array); higher = stronger binding
Conditions in all cases: glycan notation: IUPAC condensed, linker removed
[1] = molecular target: Fuc(a1-2)Gal(b1-4)GlcNAc(b1-3)Gal(b1-4)GlcNAc(b1-2)Man(a1-3)[Fuc(a1-2)Gal(b1-4)GlcNAc(b1-3)Gal(b1-4)GlcNAc(b1-2)Man(a1-6)]Man(b1-4)GlcNAc(b1-4)GlcNAc
In short: (§1)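 Columns mapping to the same glycan were averaged after glycan names were converted to IUPAC-condensed notation. The data come from 3228 arrays in the Consortium for Functional Glycomics database, limited to those with an available protein sequence. Binding is reported as a within-array Z-score averaged across arrays of one protein sequence and across linkers.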

Fuc(a1-2)[Gal(a1-3)]Gal = molecular target: Fuc(a1-2)[Gal(a1-3)]Gal
In short: as §1

[2] = molecular target: Fuc(a1-2)[Gal(a1-3)]Gal(b1-3)GalNAc(b1-3)Gal(a1-4)Gal(b1-4)Glc
In short: as §1

[3] = molecular target: Fuc(a1-2)[GalNAc(a1-3)]Gal
In short: as §1

[4] = molecular target: Gal(a1-3)Gal(b1-3)GlcNAc(b1-3)GalNAc
In short: as §1

[5] = molecular target: Gal(a1-3)Gal(b1-4)GlcNAc(b1-3)GalNAc
In short: as §1

[6] = molecular target: Gal(a1-4)Gal(b1-4)GlcNAc(b1-2)Man(a1-3)[Gal(a1-4)Gal(b1-4)GlcNAc(b1-2)Man(a1-6)]Man(b1-4)GlcNAc(b1-4)GlcNAc
In short: as §1

[7] = molecular target: Gal(b1-3)GlcNAc(b1-3)Gal(b1-4)GlcNAc(b1-6)[Gal(b1-3)GlcNAc(b1-3)]Gal(b1-4)Glc
In short: as §1

[8] = molecular target: Gal(b1-3)[Fuc(a1-4)]GlcNAc(b1-6)GalNAc
In short: as §1

Gal(b1-4)GlcNAc(b1-2)Man = molecular target: Gal(b1-4)GlcNAc(b1-2)Man
In short: as §1

[9] = molecular target: Gal(b1-4)GlcNAc(b1-2)Man(a1-3)[Gal(b1-4)GlcNAc(b1-2)Man(a1-6)][Gal(b1-4)GlcNAc(b1-4)]Man(b1-4)GlcNAc(b1-4)[Fuc(a1-6)]GlcNAc
In short: as §1

[10] = molecular target: Gal(b1-4)GlcNAc(b1-2)Man(a1-3)[Gal(b1-4)GlcNAc(b1-2)Man(a1-6)][GlcNAc(b1-4)]Man(b1-4)GlcNAc(b1-4)[Fuc(a1-6)]GlcNAc
In short: as §1

[11] = molecular target: Gal(b1-4)GlcNAc(b1-2)Man(a1-3)[Gal(b1-4)GlcNAc(b1-2)][GlcNAc(b1-4)]Man(b1-4)GlcNAc(b1-4)GlcNAc
In short: as §1

[12] = molecular target: Gal(b1-4)GlcNAc(b1-3)Gal(b1-4)Glc
In short: as §1

[13] = molecular target: Gal(b1-4)GlcNAc(b1-3)Gal(b1-4)GlcNAc(b1-3)Gal(b1-4)GlcNAc
In short: as §1

[14] = molecular target: Gal(b1-4)GlcNAc(b1-3)Gal(b1-4)GlcNAc(b1-3)Gal(b1-4)GlcNAc(b1-3)Gal(b1-4)GlcNAc(b1-3)Gal(b1-4)GlcNAc(b1-2)Man(a1-3)[Gal(b1-4)GlcNAc(b1-3)Gal(b1-4)GlcNAc(b1-3)Gal(b1-4)GlcNAc(b1-3)Gal(b1-4)GlcNAc(b1-3)Gal(b1-4)GlcNAc(b1-2)Man(a1-6)]Man(b1-4)GlcNAc(b1-4)GlcNAc
In short: as §1

[15] = molecular target: Gal(b1-4)GlcNAc(b1-3)Gal(b1-4)GlcNAc(b1-3)Gal(b1-4)GlcNAc(b1-3)Gal(b1-4)GlcNAc(b1-3)Gal(b1-4)GlcNAc(b1-2)[Gal(b1-4)GlcNAc(b1-3)Gal(b1-4)GlcNAc(b1-3)Gal(b1-4)GlcNAc(b1-3)Gal(b1-4)GlcNAc(b1-3)Gal(b1-4)GlcNAc(b1-6)]Man(a1-6)[Gal(b1-4)GlcNAc(b1-3)Gal(b1-4)GlcNAc(b1-3)Gal(b1-4)GlcNAc(b1-3)Gal(b1-4)GlcNAc(b1-3)Gal(b1-4)GlcNAc(b1-2)Man(a1-3)]Man(b1-4)GlcNAc(b1-4)[Fuc(a1-6)]GlcNAc
In short: as §1

[16] = molecular target: Gal(b1-4)GlcNAc(b1-3)Gal(b1-4)GlcNAc(b1-3)[Gal(b1-4)GlcNAc(b1-3)Gal(b1-4)GlcNAc(b1-6)]GalNAc
In short: as §1

Gal3S(b1-4)GlcNAc6S = molecular target: Gal3S(b1-4)GlcNAc6S
In short: as §1

GalNAc(b1-4)GlcNAc6S = molecular target: GalNAc(b1-4)GlcNAc6S
In short: as §1

[17] = molecular target: GlcNAc(a1-3)Gal(b1-4)GlcNAc
In short: as §1

[18] = molecular target: GlcNAc(a1-4)Gal(b1-3)GlcNAc
In short: as §1

[19] = molecular target: GlcNAc(a1-4)Gal(b1-4)GlcNAc(b1-3)Gal(b1-4)Glc
In short: as §1

B1: rAAL-2 (Agrocybe aegerita) (protein)
chain: MTSNVITQDLPIPVASRGFADIVGFGLDGVVIGRNAVNLQPFLAVKNFAQNAGGWLTTKHVRLIADTTGTGKGDIVGFGNAGVYVSVNNGKNTFADPPKMVIANFGYDAGGWRVEKHLRYLADIRKIGRADIIGFGEKGVLVSRNNGGLNFGPATLVLKDFGYDAGGWRLDRHLRFLADVTGNGHLDIVGFGDKHVFISRNNGDGTFAPAKSVIDNFCIDAGGWKIGDHPRFVADLTGDGTADIIGCGKAGCWVALNNGGGVFGQVKLVINDFGTDKGWQAAKHPRFIADLTGNGRGDVVGFGNAGVYVALNNGDGTFQSAKLVLKDFGVQQGWTVSKHRRFVVDLTGDGCADIIGFGEKETLVSYNDGKGNFGPVKALTNDFSFSGGKWAPETTVCWMANLDSSRH
glycan array binding signal (z-score) [1]: -0.083 | glycan array binding signal (z-score) (Fuc(a1-2)[Gal(a1-3)]Gal): -0.221 | glycan array binding signal (z-score) [2]: 0.126 | glycan array binding signal (z-score) [3]: -0.342 | glycan array binding signal (z-score) [4]: -0.274 | glycan array binding signal (z-score) [5]: -0.36 | glycan array binding signal (z-score) [6]: 0.062 | glycan array binding signal (z-score) [7]: -0.234 | glycan array binding signal (z-score) [8]: -0.064 | glycan array binding signal (z-score) (Gal(b1-4)GlcNAc(b1-2)Man): -0.16 | glycan array binding signal (z-score) [9]: -0.282 | glycan array binding signal (z-score) [10]: -0.482 | glycan array binding signal (z-score) [11]: -0.266 | glycan array binding signal (z-score) [12]: -0.317 | glycan array binding signal (z-score) [13]: -0.113 | glycan array binding signal (z-score) [14]: -0.319 | glycan array binding signal (z-score) [15]: 0.032 | glycan array binding signal (z-score) [16]: 0.004 | glycan array binding signal (z-score) (Gal3S(b1-4)GlcNAc6S): -0.11 | glycan array binding signal (z-score) (GalNAc(b1-4)GlcNAc6S): -0.107 | glycan array binding signal (z-score) [17]: 4.67 | glycan array binding signal (z-score) [18]: 3.84 | glycan array binding signal (z-score) [19]: 4.64
